Hits are enriched below; roughly 1.2% of the tested compounds scored in any of these assays.
JMJD2C inh: human JMJD2C demethylase inhibition; inhibition, % at 2.35 µM; AID 2099; GST-JMJD2C(1-420) H3K9me3 demethylation, DELFIA europium; actives 0.069% (n = 330,000);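 active = more than half of a compound's replicate wells show inhibition beyond 50%, single wells judged on their own value; inconclusive = some, but no more than half, of replicates pass 50% inhibition; inactive = no replicate passes 50% inhibition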;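 note: signal counts dimethyl H3K9 product captured on neutravidin plate; 0% = median of DMSO wells and 100% = 0.3 times that DMSO median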
GPR7 antag: human neuropeptides B/W receptor 1 antagonism | P48145 | GPR7-expressing cells, fluorescence antagonist assay | inhibition, % at 4.4 µM | actives 1.1% (n = 290,000) | AID 1861; in the data active = inhibition above about 16%, passing the limit was not always enough;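 note: cells stimulated with the agonist NPW; 0% = agonist with vehicle and 100% = vehicle without agonist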
VLA-4 inh: inhibition in a human VLA-4 binding assay; AID 2557; VLA-4 expressing cells, ligand binding flow cytometry; P13612; actives 0.2% (n = 330,000); inhibition, % (about 7 µM as worked out from the volumes in the protocol); in the data active = inhibition above about 50%
pCIP destab: p/CIP protein destabilization; actives 0.01% (n = 290,000); Q05BA5; F442A p/CIP-EGFP cells, EGFP fluorescence, 16 h; decrease of EGFP signal, % at 10 µM; AID 1984;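 active = EGFP signal decrease of at least 30% at 10 µM or well 3 SD below plate mean, unless failing retest; inactive = the rest, including hits failing retest or dose response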
Target sequence (Q05BA5 1-1403): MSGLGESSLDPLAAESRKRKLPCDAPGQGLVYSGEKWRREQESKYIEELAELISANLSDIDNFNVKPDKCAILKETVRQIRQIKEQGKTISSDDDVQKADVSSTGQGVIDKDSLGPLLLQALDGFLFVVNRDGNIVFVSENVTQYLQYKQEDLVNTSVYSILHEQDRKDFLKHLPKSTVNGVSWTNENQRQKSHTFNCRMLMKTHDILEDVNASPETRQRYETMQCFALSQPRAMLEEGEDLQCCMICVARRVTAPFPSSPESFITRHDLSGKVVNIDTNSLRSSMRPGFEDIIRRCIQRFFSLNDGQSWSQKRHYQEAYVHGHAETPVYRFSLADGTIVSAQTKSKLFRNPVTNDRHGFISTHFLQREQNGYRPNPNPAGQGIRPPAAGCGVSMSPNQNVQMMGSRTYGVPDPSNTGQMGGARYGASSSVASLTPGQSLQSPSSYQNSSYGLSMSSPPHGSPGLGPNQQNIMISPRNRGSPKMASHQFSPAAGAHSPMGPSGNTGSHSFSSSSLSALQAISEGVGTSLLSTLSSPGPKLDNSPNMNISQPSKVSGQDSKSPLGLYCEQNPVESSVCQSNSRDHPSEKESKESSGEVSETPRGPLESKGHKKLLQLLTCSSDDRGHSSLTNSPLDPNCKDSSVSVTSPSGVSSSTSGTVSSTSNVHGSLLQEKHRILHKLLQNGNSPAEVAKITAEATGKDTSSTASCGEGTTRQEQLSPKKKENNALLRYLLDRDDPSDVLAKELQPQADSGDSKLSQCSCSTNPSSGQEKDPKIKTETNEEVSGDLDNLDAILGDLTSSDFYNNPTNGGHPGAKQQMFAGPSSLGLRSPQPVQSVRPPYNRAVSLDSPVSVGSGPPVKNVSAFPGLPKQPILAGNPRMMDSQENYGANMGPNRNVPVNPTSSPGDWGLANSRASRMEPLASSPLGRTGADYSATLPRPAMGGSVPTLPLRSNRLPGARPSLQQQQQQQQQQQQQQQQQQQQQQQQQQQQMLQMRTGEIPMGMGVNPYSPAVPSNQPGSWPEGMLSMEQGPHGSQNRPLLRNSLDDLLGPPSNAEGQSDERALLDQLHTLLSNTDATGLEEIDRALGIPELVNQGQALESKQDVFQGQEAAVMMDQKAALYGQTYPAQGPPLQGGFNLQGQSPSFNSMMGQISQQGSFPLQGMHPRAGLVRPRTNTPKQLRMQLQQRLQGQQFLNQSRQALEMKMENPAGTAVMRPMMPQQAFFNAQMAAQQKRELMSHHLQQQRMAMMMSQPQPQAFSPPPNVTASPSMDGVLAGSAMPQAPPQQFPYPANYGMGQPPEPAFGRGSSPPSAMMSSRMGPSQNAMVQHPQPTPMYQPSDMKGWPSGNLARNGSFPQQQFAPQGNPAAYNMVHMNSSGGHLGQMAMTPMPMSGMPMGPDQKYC
GPR7 antag cf: human GPR7 antagonism, confirmation assay; shares compounds with GPR7 antag; GPR7-expressing cells, calcium fluorescence antagonist mode; inhibition, % at 4.4 µM; actives 52% (n = 2,400); AID 1952; in the data active = inhibition above about 24%;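 note: stimulated with the GPR7 agonist NPW; 0% = agonist plus vehicle and 100% = vehicle alone without agonist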
MCHR1 antag: MCHR1 (human) antagonism in GPR7 counter-screen | shares compounds with GPR7 antag | MCHR1-expressing cells, fluorescence antagonist assay | inhibition, % at 4.4 µM | actives 62% (n = 2,400) | AID 2148; in the data active = inhibition above about 22%;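 note: 0% = vehicle with agonist and 100% = vehicle without agonist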
* marks the source's active call; other numbers are inactive results; ? = inconclusive; · = no result given.

SMILES	JMJD2C inh	GPR7 antag	VLA-4 inh	pCIP destab	GPR7 antag cf	MCHR1 antag
COc1ccccc1CC(=O)Nc1ccc2c(c1)C(=O)NC2=O	-7	33*	19	2	23	16
Cc1ccc(NC(=O)C2CCN(S(=O)(=O)c3ccc4c(c3)NC(=O)C(C)S4)CC2)c(Cl)c1 (stereo not drawn)	-13	0	-2	-14	·	·
Nc1nc(N)nc(-c2ccccc2-c2nc(N)nc(N)n2)n1	5	14	17	-8	-13	-7
Clc1ccc(N=c2ssnc2Cl)cc1	?	-13	0	8	·	·
Cc1ccc2nc(N(CCCN(C)C)C(=O)c3ccc(S(=O)(=O)N4CCc5ccccc5C4)cc3)sc2c1	-12	32*	-11	-11	44*	33*
Cc1ccc(S(=O)(=O)N2CCC(C(=O)Nc3ncccc3O)CC2)cc1	-11	·	6	·	·	·
COc1ccc(OC)c(C(c2nnnn2C2CCCC2)N2CCN(c3ccccc3)CC2)c1 (stereo not drawn)	0	31*	-2	-1	24*	41*
CCOC(=O)C1CCCN(S(=O)(=O)c2cnc(Cl)c(Br)c2)C1 (stereo not drawn)	2	8	-1	-2	·	·
CCOC(=O)C1CCCN(c2c(NCCN(C)Cc3ccccc3)c(=O)c2=O)C1 (stereo not drawn)	-29	-3	27	-1	·	·
O=C(COC(=O)C(Cc1ccccc1)NC(=O)c1cccs1)NCc1ccccc1 (stereo not drawn)	-8	·	-11	·	·	·
O=C(NCc1cccnc1)c1ccc(COc2cccc3ccccc23)o1	-49	32*	-6	-8	44*	43*
O=C(Nc1ccc(S(=O)(=O)N2CCCCC2)cc1)c1ccc(CN2CCOCC2)cc1	-6	60*	-15	-17	62*	83*
COCCCN1CCN(C2Cc3ccccc3Sc3ccc(Cl)cc32)CC1 (stereo not drawn)	3	24*	7	-4	23	34*
O=C(Cn1c2[n+](c3ccc(C(F)(F)F)cc31)CCCCC2)Nc1ccc(Br)cc1	-22	-5	0	7	·	·
Cc1ccc(S(=O)(=O)NCC(=O)NCCc2c[nH]c3ccccc23)cc1C	0	-6	-5	-8	·	·
COc1ccc(-c2ncncc2-c2csc(C)n2)c(O)c1	12	17*	-1	-5	·	·
CCN(CC)CCN(C(=O)/C=C/c1cccs1)c1nc2ccc(Cl)cc2s1	12	9	6	-12	·	·
CC(=O)Nc1ccc(S(=O)(=O)N2CCCC2)cc1	-13	-7	8	-2	·	·
COc1cccc(CNC(=O)COC(=O)c2nc(Cl)c(Cl)c(Cl)c2Cl)c1	-11	·	35	·	·	·
C=CCOc1ccc(CN(C)CC(=O)Nc2ccc3c(c2)CCC3)cc1	-1	24*	17	-4	1	33*
COc1ccc(C(CNC(=O)COc2cccc(C)c2)N2CCCC2)cc1 (stereo not drawn)	-5	·	5	·	·	·
CN(CC(=O)NCc1ccc(F)cc1)CC(=O)Nc1ccc(Cl)c(C(F)(F)F)c1	6	28*	3	-14	27*	61*
CC1CCC(C(C)C)C(OC(=O)Cn2c(-c3ccccc3)[n+](C)c3ccccc32)C1 (stereo not drawn)	6	86*	47	-5	92*	83*
CCN(C(=O)CCS(=O)(=O)c1cccc2nonc12)c1ccc(C)c(C)c1	-4	-4	-4	-9	·	·
Cc1cc(C)c2nc(N3CCC(C(=O)NCCCN4CC(C)CC(C)C4)CC3)sc2c1 (stereo not drawn)	0	22	5	-8	·	·
SMILES	JMJD2C inh	GPR7 antag	VLA-4 inh	pCIP destab	GPR7 antag cf	MCHR1 antag
CCOC(=O)N/N=C/c1cn(CCCOc2ccccc2)c2ccccc12	-2	27*	14	-33	9	44*
CC(Oc1ccccc1)C(=O)Nc1ccc(S(=O)(=O)N2CCOCC2)cc1 (stereo not drawn)	-14	-2	5	-4	·	·
CC1CCN(C(C(=O)Nc2ccc(C(C)C)cc2)c2ccc3c(c2)OCO3)CC1 (stereo not drawn)	4	-3	6	-5	·	·
O=c1cc2c(nn1Cc1ccc(F)cc1)-c1ccccc1CC2	16	35*	6	-8	1	11
CCCCCCCOC(=O)C[N+](C)(C)CCOC1CC2CCC1(C)C2(C)C (stereo not drawn)	-7	28*	·	-14	67*	87*
COc1ccc(NC(=O)c2ccsc2NC(C)=O)cc1	6	-8	2	3	·	·
Cc1onc(-c2ccccc2)c1C(=O)N=C(N)c1ccc(C(F)(F)F)cc1	-2	1	0	1	·	·
CC1CCc2c(nc3sc4c(c3c2N)CCCC4)C1 (stereo not drawn)	5	22*	5	-10	21	20
COc1ccc(C(CNC(=O)COc2ccc(Cl)c(C)c2)N2CCCCC2)cc1 (stereo not drawn)	-6	28*	5	7	30*	19
COC(=O)C1=C(C)N(Cc2ccccc2)C(=NCc2cccc(C(F)(F)F)c2)N[C@H]1c1cccc(F)c1	126	38*	·	-2	70*	71*
Nn1c(SCc2nc3ccccc3[nH]2)nnc1C1CCCCC1	3	22*	2	-5	13	-3
Cc1ccc(NC(=O)c2ccc(S(=O)(=O)NCc3cccnc3)cc2)c(C)c1	-9	22	-1	-3	·	·
O=C(Nc1nc(-c2ccccc2)cs1)c1ccccc1NS(=O)(=O)c1ccc(F)cc1	12	24*	9	-11	42*	60*
O=C1C2C3C=CC(C3)C2C(=O)N1c1ccc(-c2nc3ccccc3o2)cc1 (stereo not drawn)	8	40*	3	8	12	1
CCCCCc1ccc(OCCCC[n+]2ccc(C)cc2)c(CCCCC)c1	4	24*	5	-15	70*	79*
C#CCOCCOCCOCCNc1nc(N2CCN(C(=O)[C@H](Cc3cc4ccccc4[nH]3)n3cc([C@@H](N)CC(C)C)nn3)CC2)nc(N2CCN(C(=O)[C@H](Cc3cc4ccccc4[nH]3)n3cc([C@@H](N)CC(C)C)nn3)CC2)n1	-10	79*	-2	-11	54*	33*
COc1ccc(OCC(=O)NNC(=O)C(=O)N2CCCC2)cc1	4	-8	12	1	·	·
O=C(N/N=C/c1ccccc1)c1cc(-c2ccc3c(c2)OCO3)n[nH]1	-3	23*	4	-10	-1	36*
CCOC(=O)c1[nH]c2ccc(OC)cc2c1NS(=O)(=O)c1ccc(OC)cc1OC	-6	22*	2	0	32*	21
CCOC(=O)c1c(NC(=O)C2CCCO2)sc(C)c1C (stereo not drawn)	5	-9	-2	-5	·	·
CC1CN(C(=O)Nc2ccc(F)cc2F)CC(C)O1 (stereo not drawn)	3	-2	8	2	·	·
O=C(Nc1ccc(OC(F)F)cc1)Nc1cccc(C(F)(F)F)c1	5	39*	7	-16	54*	68*
